# Results filed as inconclusive are left out. Where a call stands in place of a potency, no number is given. Calls of active or inactive are those of the source. Calls come from the whole dose curve; as a rule, active = well fitted cell-killing curve with a large enough effect in the repeat runs; inconclusive = weak or mixed curves, or effect the other way; inactive = no such curve, though single readings can be large or run the other way.
# Assay: qHTS assay to identify small molecule agonists of the estrogen receptor alpha (ER-alpha) signaling pathway in the presence of an antagonist - cell viability counter screen (AID 1259386);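 note: cells exposed to compounds for 22 h at 37 °C before the viability read; nearly all actives have a fitted effect of over 30% in size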
# Details: VM7Luc4E2 viability, CellTiter-Fluor fluorescence, 22 h; series mostly up to 92.4 µM
# From the text: National Center for Advancing Translational Sciences [NCATS]
# NIH Chemical Genomics Center [NCGC]
# U.S. Environmental Protection Agency [EPA]
# National Institutes of Environmental Health Sciences [NIEHS]
# National Toxicology Program [NTP]
# U.S. Food and Drug Administration [FDA]
# Estrogen receptor (ER), a member of nuclear hormone receptor plays an important role in development, metabolic homeostasis and reproduction. Two subtypes of ER, ER-alpha and ER-beta, have similar expression patterns with some uniqueness in both types. Endocrine disrupting chemicals (EDCs) and their interactions with steroid hormone receptors like ER causes disruption of normal endocrine function. Therefore, it is important to understand the effect of environmental chemicals in ER signaling pathway. For identifying ER agonists, VM7Luc4E2 cell line has been used in the current assay.
# VM7Luc4E2 cell line (provided by Denison MS, University of California) endogenously expresses full-length ER-alpha and is stably transfected with a plasmid containing four estrogen responsive elements (ERE) upstream of a luciferase reporter gene. This current screening for measuring luciferase reporter gene activity using VM7Luc4E2 cells against Tox21 10K library collection is a confirmation study on agonist mode screening in presence of ER-antagonist (ICI-182,780) at 10.0nM final concentration. The cytotoxicity of the compounds was tested in parallel by measuring the cell viability using CellTiter-Fluor assay system (Promega, Madison, WI) in the same wells.
# Tox21 Assay Protocol Summary:
# VM7Luc4E2 cells were cultured in phenol red free assay medium containing 10% charcoal stripped FBS for 5 days prior to the assay. The cells were dispensed at 4,000 cells in 4uL of assay medium per well into white wall/solid-bottom 1536-well plates (Corning Life Sciences, Corning, NY) using a Multidrop Combi (Thermo Fisher Scientific Inc., Waltham, MA) dispenser. After the assay plates were incubated at 37C and 5% CO2 for 24hr, 1uL of 10.0nM (final concentration) ICI-182,780 or assay buffer was added using two separate tips of Flying Reagent Dispenser (FRD, Aurora Discovery, San Diego, CA). Then 23nL of compounds dissolved in DMSO at 15 concentrations and positive controls or DMSO only was transferred to the assay plates by a Pintool station (Wako, San Diego, CA). The assay plates were incubated at 37C and 5% CO2 for 22hr. After 21hr incubation at 37C, 1uL/well CellTiter-Fluor reagent (Promega Corporation, Madison, WI) was added to each well using FRD and after 1hr incubation at 37C and 5% CO2, the fluorescence signal was measured on ViewLux plate reader (PerkinElmer, Shelton, CT).
SMILES,Potency,"activity change, negative = cytotoxicity"
CCOC(=O)NCCC[Si](OCC)(OCC)OCC,inactive,–
CCCCCCCCCCCCCCCCOP(=O)([O-])OCC[N+](C)(C)C,inactive,–
Cc1ccc(C(C)C)cc1O,inactive,–
CCOC(=O)CS,inactive,–
NNS(=O)(=O)c1ccc(Oc2ccc(S(=O)(=O)NN)cc2)cc1,inactive,–
CC(C)(CO)[C@@H](O)C(=O)NCCC(=O)O,inactive,–
O=CCCc1ccccc1,inactive,–
CC(C)=CCC[C@](C)(O)[C@@H]1CC=C(C)CC1,inactive,–
CN(C)CCOc1ccccc1Cc1ccccc1,inactive,–
O=S(=O)(O)C(F)(F)F,inactive,–
CO[C@@]1(NC(=O)CSCC#N)C(=O)N2C(C(=O)O)=C(CSc3nnnn3C)CS[C@@H]21,inactive,–
Cc1ccc(C)c(N)c1,inactive,–
O=C1CCC(C2CCCCC2)CC1,inactive,–
CCCCC(=O)O[C@]1(C(=O)CO)[C@H](C)C[C@H]2[C@@H]3CCC4=CC(=O)C=C[C@]4(C)[C@@]3(F)[C@@H](O)C[C@@]21C,inactive,–
O=c1[nH]cnc2c1ncn2[C@@H]1O[C@H](CO)[C@@H](O)[C@H]1O,inactive,–
CCCCCCCCc1ccc(S(=O)(=O)O)cc1,inactive,–
CC(=O)O[C@H]1CC[C@@]2(C)C(=CC[C@@H]3[C@@H]2CC[C@]2(C)C(C(C)=O)=CC[C@@H]32)C1,inactive,–
CN1CCN(N)CC1,inactive,–
CC1(C)C(=O)N(Cl)C(=O)N1Br,inactive,–
CC1(C)O[C@@H]2C[C@H]3[C@@H]4CCC5=CC(=O)CC[C@]5(C)[C@@]4(F)[C@@H](O)C[C@]3(C)[C@]2(C(=O)CCl)O1,inactive,–

SMILES,Potency,"activity change, negative = cytotoxicity"
FC(F)(F)C(Cl)(Cl)Cl,inactive,–
CCOC(=O)c1cc(=O)c2c(OCC(COc3cccc4oc(C(=O)OCC)cc(=O)c34)OC(=O)[C@@H](N)CCCCN)cccc2o1,inactive,–
CC(Oc1c(Cl)cccc1Cl)C1=NCCN1 (stereo not given),inactive,–
CCCCCCOc1ccc(N)cc1,inactive,–
COc1cc2c(cc1N)oc1ccccc12,inactive,–
CCCN(CCC)C(=O)C(CCC(=O)O)NC(=O)c1ccccc1 (stereo not given),inactive,–
CCCCCCn1c(=O)c2c(ncn2C)n(C)c1=O,inactive,–
C=O,inactive,–
ICCc1ccccc1,inactive,–
CCNCCO,inactive,–
C[C@@H]1CN(c2c(F)c(F)c3c(=O)c(C(=O)O)cn(C4CC4)c3c2F)C[C@H](C)N1,–,0.208% [at 19 µM] (inactive)
O=C1C=CC(=O)O1,inactive,–
CN(CCCN1c2ccccc2CCc2ccccc21)CC(=O)c1ccc(Cl)cc1,inactive,–
CCCCCCC,inactive,–
Cc1ncc(CO)c(CN)c1O,inactive,–
CC(C)C[C@H](NC(=O)OCC1c2ccccc2-c2ccccc21)C(=O)O,inactive,–
C=CC1CO1 (stereo not given),inactive,–
O=C1CCN(c2ccccc2)N1,inactive,–
CC(=O)N(CC(O)CN(C(C)=O)c1c(I)c(C(=O)NCC(O)CO)c(I)c(C(=O)NCC(O)CO)c1I)c1c(I)c(C(=O)NCC(O)CO)c(I)c(C(=O)NCC(O)CO)c1I (stereo not given),inactive,–
OCCN(CCO)c1ccccc1,inactive,–

# Reference: PubChem BioAssay (Tox21)
